{"source": "paper PMC5540273", "about": "(PLoS ONE, 2017);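 also: KINOMEscan kinase panel screen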", "data": [{"tested_on": "ADCK4", "conditions": "concentration: 1 μM, replicates: in singlicate; n = 1", "units": {"%Inh": "%"}, "values": [{"smiles": "C[C@@H](Oc1cc(-n2cnc3cc(-c4ccnc(NCCS(C)(=O)=O)c4)ccc32)sc1C(N)=O)c1ccccc1Cl", "note": "[GSK907232]", "%Inh": 10}, {"smiles": "CN1CCN(Cc2cccc(-c3ccc4c(Nc5ccc(Oc6ccccc6)cc5)ccnc4c3)c2)CC1", "note": "[GW578342]", "%Inh": 9}, {"smiles": "Cc1ccc(S(=O)(=O)Nc2ccc(Nc3nccc(Nc4cccc5[nH]ncc45)n3)cc2)cc1", "note": "[GSK581271]", "%Inh": 87}]}, {"tested_on": "AKT1", "conditions": "concentration: 1 μM, replicates: in singlicate; n = 1", "units": {"%Inh": "%"}, "values": [{"smiles": "Cl.c1ccc(-c2ccc3c(Nc4ccc5[nH]ccc5c4)ccnc3c2)nc1", "note": "[GW440138]", "%Inh": 0}, {"smiles": "Nc1n[nH]c2cnc(-c3ccccc3)cc12", "note": "[SB-642124]", "%Inh": 0}, {"smiles": "CN(C)Cc1ccc(-c2ccc3c(Nc4ccc(Oc5ccccn5)cc4)ccnc3c2)o1", "note": "[GW567148]", "%Inh": 0}, {"smiles": "CC(C)(C)c1ccc2nccc(Nc3cccc(O)c3)c2c1", "note": "[GW856795]", "%Inh": 0}, {"smiles": "O=c1[nH]cc(-c2ccc(N3CCOCC3)cc2)c2sc(-c3cn[nH]c3)cc12", "note": "[GSK2276055]", "%Inh": 0}, {"smiles": "O=C(Nc1n[nH]c2cc(-c3ccoc3)ccc12)C1CC1", "note": "[SB-738481]", "%Inh": 0}, {"smiles": "CC(=O)N1CCN(c2ccc(Nc3nccc(-c4sc(C(C)C)nc4-c4cccc(NS(=O)(=O)c5cccc(Cl)c5)c4)n3)cn2)CC1", "note": "[GSK1660437]", "%Inh": 0}, {"smiles": "COc1cc2c(cc1OCCN1CCNCC1)ncc1c3ccc(C#N)cc3[nH]c21", "%Inh": 0}, {"smiles": "CNC(=O)c1ccccc1Nc1nc(Nc2ccc(N3CCOCC3)cc2)ncc1Cl.Cl", "note": "[GSK1576028]", "%Inh": 42}, {"smiles": "Oc1cc(Nc2ccnc3cc(I)ccc23)ccc1F", "note": "[GW552771]", "%Inh": 0}, {"smiles": "COc1cccc(C2=C(Nc3ccc(Cl)c(C(=O)O)c3)C(=O)NC2=O)c1", "note": "[SB-390769]", "%Inh": 0}, {"smiles": "O=C(Nc1cccc(-c2nn3ccccc3c2-c2ccnc(Nc3cccc(F)c3)n2)c1)c1c(F)ccc(F)c1Cl", "note": "[GSK357952]", "%Inh": 0}, {"smiles": "O=C(Nc1cccc(Oc2ccc3nc(NC(=O)C4CC4)cn3n2)c1)c1ccccc1C(F)(F)F", "%Inh": 0}, {"smiles": "CSc1cccc2c(-c3ccncn3)c(-c3ccc(F)cc3)nn12", "note": "[GW514786]", "%Inh": 0}, {"smiles": "Cn1cc(-c2[nH]c3cc(NC(=O)[C@H](N)C4CCCCC4)cc4c3c2C=NNC4=O)cn1", "%Inh": 60}, {"smiles": "COc1ccc(CNC(=O)NC2CCN(c3ccnc(Nc4ccc(F)cc4)n3)CC2)cc1", "note": "[GSK1379788]", "%Inh": 0}, {"smiles": "COc1cccc(NC(=O)NC2CCN(c3ccnc(Nc4cc(OC)c(OC)c(OC)c4)n3)C2)c1", "note": "(stereo not shown) [GSK1379763]", "%Inh": 0}, {"smiles": "O=C(Nc1n[nH]c2nc(-c3ccc(O)cc3)ccc12)C1CC1", "note": "[SB-710363]", "%Inh": 0}, {"smiles": "CN1CCN(CCCNc2nccc(-c3c(-c4ccc(F)cc4)nn4cc(C(F)(F)F)ccc34)n2)CC1", "note": "[GW621581]", "%Inh": 0}, {"smiles": "c1ccc(-c2n[nH]cc2Nc2ccnc3ccccc23)nc1", "note": "[GW694077]", "%Inh": 0}, {"smiles": "CCc1ccc(-c2ccc3c(c2)-c2c(cnn2C)S(=O)(=O)N3C)cc1", "%Inh": 0}, {"smiles": "NCCCC(NC(=O)c1cc(Br)c(-c2ccnc3[nH]ccc23)s1)c1ccccc1.O=C(O)C(F)(F)F.O=C(O)C(F)(F)F", "note": "(stereo not shown) [GSK1287544]", "%Inh": 89}, {"smiles": "Nc1ncc(-c2cccnc2)c2scc(-c3ccc4c(c3)CCN4C(=O)Cc3ccccc3)c12", "note": "[GSK683281]", "%Inh": 0}, {"smiles": "Cl.c1ccc(-c2ccc3c(Nc4ccc5[nH]ncc5c4)ccnc3c2)nc1", "note": "[GW440137]", "%Inh": 0}, {"smiles": "Cc1ccc(C)c(NC(=O)NC2CCN(c3ccnc(Nc4ccc(F)cc4)n3)C2)c1", "note": "(stereo not shown) [GSK1379720]", "%Inh": 0}, {"smiles": "COc1cc(Nc2nccc(-c3c(-c4cccc(NC(=O)c5c(F)cccc5F)c4)nn4ccccc34)n2)cc(OC)c1OC", "note": "[GSK323521]", "%Inh": 8}, {"smiles": "Fc1ccc(-c2ncn(C3CCNCC3)c2-c2ccnc(Oc3ccc(-c4ccccc4)cc3)n2)cc1", "note": "[SB-245391]", "%Inh": 20}, {"smiles": "COc1cc(Nc2ncc3c(C)nc(-c4cc5ccccc5[nH]4)n3n2)cc(OC)c1OC", "note": "[GW869516]", "%Inh": 8}, {"smiles": "Clc1ccc(-c2nn3ncccc3c2-c2ccnc(Nc3ccc4c(c3)OCCO4)n2)cc1", "note": "[GW829116]", "%Inh": 13}, {"smiles": "c1ccc(-c2cnc3nccnn23)cc1", "note": "[AH20685]", "%Inh": 0}, {"smiles": "O=C(Nc1ccccc1F)NC1CCN(c2ccnc(Nc3ccc(F)cc3)n2)CC1", "note": "[GSK1379800]", "%Inh": 0}]}]}
